Shown are actives, neighbours in structure and some others; about 1.2% of the full set was active somewhere.
F-actin modifier = modifiers of cytoskeleton assembly. 91,000 tested, 0.18% active. inhibition, % at 2 µM. AID 836. HUVEC TNFa F-actin phalloidin imaging, high content;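 active means inhibition above the batch mean plus 3 SD and confirmed as a hit by visual image inspection, cut at about 30% in these data, passing the limit was not always enough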
TNFa cytotox = toxic to HUVEC cells under TNF alpha stimulation; cell count reduction, % at 2 µM; HUVEC TNFalpha-stimulated, Hoechst cell count, imaging; 93,000 tested, 0.17% active;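 active means cell count reduction exceeding the screen mean by over 5 SD, scaled to untreated wells per plate, cut at about 78% in these data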;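 further: cells counted after 24 h of TNF alpha exposure following the 1 h pretreatment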
E-sel TNF inh = blocks E-selectin expression induced by TNF alpha; inhibition, % at 2 µM; AID 1246; HUVEC TNFa-induced E-selectin immunofluorescence, high content; 120,000 tested, 0.71% active;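 active means inhibition above the batch mean plus 3 SD, and confirmed as a hit on visual image review, cut at about 43% in these data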
VCAM1 TNFa inh = reduces TNF alpha induced VCAM1 expression in HUVEC; HUVEC TNFa-induced VCAM-1 immunofluorescence, high-content imaging; inhibition, % at 2 µM; 95,000 tested, 0.48% active; AID 802;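 active means inhibition above the batch mean plus 3 SD, with images confirmed as a hit by eye, cut at about 37% in these data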
Hits are given with their value; – = inactive; · = no result shown.

SMILES	F-actin modifier	TNFa cytotox	E-sel TNF inh	VCAM1 TNFa inh
O=C(Cn1ncc(Cl)c(Cl)c1=O)c1ccc(Cl)cc1	–	–	–	–
Cc1c(NC(=O)c2ccccc2N)cccc1C(=O)O	–	–	–	–
CCCCOCCCNC(=O)c1cccs1	–	–	–	90
COc1ccc2nc(NC(=O)C(NS(=O)(=O)c3cccc4nsnc34)C(C)C)sc2c1 (stereo unspecified)	–	86	–	–
Cc1ccccc1NC(=O)c1ccc(CSc2ncccn2)cc1	–	–	60.8	–
Cn1cc(Cl)nc1C(O)c1ccccc1 (stereo unspecified)	·	·	–	·
COc1cc(NC(=O)C(C)C)ccc1NC(=O)c1ccco1	–	–	·	–
CC(Sc1nnc(-c2cccs2)n1Cc1ccccc1)C(=O)NCc1ccc2c(c1)OCO2 (stereo unspecified)	·	–	80.4	–
CC(C)c1ccc(NC(=O)COC(=O)c2c[nH]c(=O)[nH]c2=O)cc1	·	·	–	·
CN1CCN(S(=O)(=O)c2ccc(NC(=O)c3ccc(F)cc3)cc2)CC1	–	–	100.0	–
Cn1c(SCc2ccc(Br)cc2)nnc1-c1ccncc1	–	–	72.7	–
Nc1ccccc1NC(=O)c1ccccc1N	–	93	·	81
CCN(Cc1cc2cc(C)ccc2[nH]c1=O)C(=O)c1cccc(OC)c1	–	82.3	·	90.4
O=C(Nc1ccccc1)N1CCn2c1nc1ccccc12	–	–	–	–
CCS(=O)(=O)CCSc1nc2ccccc2o1	–	–	–	–
CCOC(=O)N1CCN(C(=O)c2ccc(Oc3ccc([N+](=O)[O-])cc3)cc2)CC1	·	·	61.9	·
Cc1nonc1NC(=O)CSc1nc(C2CCCCC2)nc2ccccc12	83	–	–	–
CCOc1ccccc1N1C(=O)CC(Nc2ccc(N3CCOCC3)cc2)C1=O (stereo unspecified)	–	–	–	–
C=CCNC(=O)COC(=O)/C=C/c1cccs1	·	·	–	·
COc1ccc2[nH]c(=O)c(CN(Cc3ccc4c(c3)OCO4)C(C)=O)cc2c1	36.1	–	–	–
Fc1ccc(CNc2nc(-c3ccccc3)nc3ccccc23)cc1	·	·	99.8	·
COc1ccc(CNC(=O)C(CCSC)NS(=O)(=O)c2ccccc2F)cc1 (stereo unspecified)	·	·	78.6	·
COc1ccc(CCNC(=O)COc2ncnc3cc([N+](=O)[O-])ccc23)cc1	·	·	74.1	·
CCCn1c(SCC(=O)N2c3ccccc3Sc3ccccc32)nc2c1c(=O)n(C)c(=O)n2C	–	–	65	–
COC(=O)CSc1nnc(SCc2ccccc2)s1	–	–	·	–
SMILES	F-actin modifier	TNFa cytotox	E-sel TNF inh	VCAM1 TNFa inh
CCOC(=O)/C(=C\c1cccnc1)C(=O)c1cc(C(C)=O)c(Nc2ccccc2)s1	·	–	–	54
CCCOc1ccc(NC(=O)C(=O)NCCCn2ccnc2)cc1	·	·	78	·
CCCNC(=O)Cn1cnc2sc(C(=O)N3CCN(c4ccc(F)cc4)CC3)c(C)c2c1=O	–	–	·	–
S=c1[nH]nc(COc2ccc3c(c2)OCO3)n1-c1ccccc1	–	–	–	97
O=C(CN1CCOCC1)NC1C2CC3CC(C2)CC1C3 (stereo unspecified)	–	·	–	–
COCCCNC(=S)NC1CC2CCCC(C1)N2Cc1ccco1 (stereo unspecified)	68	–	–	–
C=CCN(CC=C)S(=O)(=O)c1ccc(NC(=S)NC(=O)/C=C/c2cccc3ccccc23)cc1	–	–	68	–
CCCOC(=O)c1cccc(NC(=O)COc2ccc([N+](=O)[O-])cc2)c1	·	·	–	·
COC(=O)CN1C(=S)N(c2ccc(Cl)cc2)C(=O)C1CC(=O)Nc1ccc(F)cc1 (stereo unspecified)	·	·	–	·
CC(C)OCCCNC(=O)c1cccs1	–	–	–	–
COc1ccc(C(=O)C(CN2CCOCC2)c2ccccc2)cc1F (stereo unspecified)	–	·	62.4	·
CCS(=O)(=O)Nc1ccc(-c2cc(-c3ccccc3)c3cc(C)ccc3n2)cc1	·	·	78.8	·
O=C(O)C1CC=CCC1C(=O)N1CCc2ccccc21 (stereo unspecified)	–	–	–	–
Cc1ccc(-c2nnc(N3CCN(C(=O)CN4C(=O)c5ccccc5C4=O)CC3)c3ccccc23)cc1	–	–	100	–
COC(=O)C1=C(C)N(c2cccc(C)c2)C(=O)/C1=C\c1cccs1	–	–	–	–
COc1cc(/C=C2\SC(=S)N(CC(=O)Nc3ccc(O)cc3)C2=O)cc(OC)c1OC	·	·	74	·

From PubChem
